The text below walks through data of PubChem BioAssay (Tox21).

“And” between values parts separate entries of the source, which are not always exact repeats. Identical values can stand only once. Records with an inconclusive call do not appear. Some structures have more than one record in an assay (separate samples or runs), and their calls can disagree. The source made the active and inactive calls. Calls come from the whole dose curve; as a rule, active = well fitted inhibition curve with a large enough effect in the repeat runs; inconclusive = weak or mixed curves; inactive = no such curve, though single readings can be large or run the other way.
% is set by controls: 0 for no effect and ±100 for the full control effect; potency is the fitted concentration of half-maximal effect.

The target of the assay is Cytochrome P450 2C19 (Homo sapiens) (UniProt P33261). Kind of assay: Cytochrome P450 Family 2 Subfamily C Member 19 (CYP2C19) small molecule antagonists: luciferase reporter qHTS assay (AID 1671197). Note: nearly all actives have a fitted effect of over 65% in size. The settings on record: P450-Glo CYP2C19 enzyme, luciferin luminescence, 1 h; series mostly up to 115 µM; activity change, negative = inhibition: at the top concentration. The procedure, abridged: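 P450-Glo CYP2C19 screening system; proluciferin substrate; DMSO compound stocks; 10 min RT preincubation; NADPH regeneration, 1 h at 37C; luciferin detection reagent, 20 min RT; luminescence as RLU.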
Cytochrome P450 2C19 (Homo sapiens), sequence (P33261 whole entry, looked up): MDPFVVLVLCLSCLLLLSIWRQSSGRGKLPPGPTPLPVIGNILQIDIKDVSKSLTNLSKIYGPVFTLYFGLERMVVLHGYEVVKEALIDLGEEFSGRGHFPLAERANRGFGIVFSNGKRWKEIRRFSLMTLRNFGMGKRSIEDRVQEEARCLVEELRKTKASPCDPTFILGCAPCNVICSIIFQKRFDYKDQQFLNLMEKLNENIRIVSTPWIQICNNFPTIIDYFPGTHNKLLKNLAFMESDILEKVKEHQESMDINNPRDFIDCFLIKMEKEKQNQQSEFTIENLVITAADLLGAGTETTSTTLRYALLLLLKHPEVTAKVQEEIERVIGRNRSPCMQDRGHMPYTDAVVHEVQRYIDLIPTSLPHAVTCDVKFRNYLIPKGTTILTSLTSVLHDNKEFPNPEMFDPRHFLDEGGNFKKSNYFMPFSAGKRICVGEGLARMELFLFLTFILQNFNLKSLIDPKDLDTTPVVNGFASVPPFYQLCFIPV
Regarding `COc1ccccc1O`, the “activity change, negative = inhibition” value is -13.7% (inactive).

Consider `C=CCOC(=O)CC(C)C`, for which the Potency entry is “inactive”.

`C#C[C@]1(O)CC[C@H]2[C@@H]3CCc4cc(O)ccc4[C@H]3CC[C@@]21C`: the Potency was 7.05 µM (active) and 10 µM (active) and 13.8 µM (active).

As to `CCCCOCCOCCOC(C)=O`, the Potency entry was “inactive”.

As for `CC(C)Cc1ccc(C(C)C(=O)O)cc1` (stereo unspecified), the Potency result was “inactive”.

Consider `Cc1cccc(C)c1O`, for which the Potency is 72.1 µM (active) and inactive.

Regarding `C#C[C@]1(O)CC[C@H]2[C@@H]3CCC4=CC(=O)CC[C@@H]4[C@H]3CC[C@@]21CC`, the Potency is 2.83 µM (active) and 5.64 µM (active) and 2.45 µM (active).

On to `Cc1ccc(O)c(-n2nc3ccccc3n2)c1`, for which the Potency was 7.05 µM (active) and 10 µM (active).

Regarding `NC(N)=NC(N)=NCCc1ccccc1`, the “activity change, negative = inhibition” value is 4.99% (inactive).

Take `O=C(OCc1ccccc1)c1ccccc1`: the Potency was 31.8 µM (active) and 39.9 µM (active) and 17.4 µM (active).

For the compound `CC(C)(C)CC(C)(C)c1ccc(O)c(-n2nc3ccccc3n2)c1`, the Potency was 36.1 µM (active) and 20 µM (active).

For the compound `Cc1cccc2ccccc12`, the Potency entry is “inactive and 71 µM (active)”.

Turning to `CC(=O)/C=C/C1=C(C)CCCC1(C)C`, the Potency was 40.7 µM (active) and 39.9 µM (active) and 71 µM (active).

As for `C=C(C)C(N)=O`, the Potency entry was “inactive”.

For `CC1=NN(c2ccccc2)C(=O)C1`, the Potency was 71.4 µM (active) and inactive.

For the compound `CC(=O)CCC(C)C`, the Potency result is “inactive”.

Turning to `CO[C@H]1C=CO[C@@]2(C)Oc3c(C)c(O)c4c(O)c(c(/C=N/N5CCN(C)CC5)c(O)c4c3C2=O)NC(=O)/C(C)=C\C=C[C@H](C)[C@H](O)[C@@H](C)[C@@H](O)[C@@H](C)[C@H](OC(C)=O)[C@@H]1C`, the Potency was 35.8 µM (active) and 50.8 µM (active) and 9.77 µM (active).

Turning to `COc1ccc(C(=O)c2ccccc2)c(O)c1`, the Potency is 5.55 µM (active) and 10 µM (active) and 4.9 µM (active).

As to `N[C@@H](Cc1c[nH]c2ccccc12)C(=O)O`, the Potency is 31.8 µM (active) and inactive.

For the compound `NC(=O)N1c2ccccc2C=Cc2ccccc21`, the Potency is 70.6 µM (active) and inactive.

On to `CC1(C)O[C@@H]2[C@@H](CO[C@@]3(COS(N)(=O)=O)OC(C)(C)O[C@@H]23)O1`, for which the Potency is 4.9 µM (active).
